High-throughput results: PubChem BioAssay, National Center for Advancing Translational Sciences (NCATS)
This is a sample that favours compounds with a hit; in the whole collection about 9.4% have one here.
SMN2 splice enh – SMN2 splice variant enhancement; HEK293 SMN2-luciferase splicing reporter, luminescence, 30-36 h; Potency, µM (highest dose often 46.1 µM), actives largely listed as activators; actives 2.8% (n = 210,000); also: nearly all actives have a fitted effect of over 55% in size
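qHTS luciferase splicing reporter: luminescence rises when SMN2 exon 7 is included in transfected HEK293 cells. Compound exposure lasted 30-36 h at 37C, with 4.5 mM final sodium butyrate as control, followed by a ONE-Glo read.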
NPC1 prom act – activators of NPC1 promoter; Huh7 NPC1 promoter luciferase reporter, 24 h; Potency, µM (top dose mostly 9.22 µM), most hits filed as activators; actives 2.4% (n = 320,000); also: nearly all actives have a fitted effect of over 60% in size
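Stably transfected Huh7 (NPC1 promoter→luciferase), 1500 cells/well in Opti-MEM + 10% FBS, 2 h settle, then compound 24 h at 37 °C. Luminescence after 10 min with Amplite reagent.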
FLuc counter – counter-screen for miR-21 project: firefly luciferase inhibitors or activators; P08659; purified FLuc, Km substrates, luminescence inhibition; Potency, µM (titrated, usually from 57.5 µM), usual class: inhibitors; actives 6.9% (n = 360,000); also: nearly all actives have a fitted effect of over 55% in size
Target sequence (P08659 whole entry, looked up): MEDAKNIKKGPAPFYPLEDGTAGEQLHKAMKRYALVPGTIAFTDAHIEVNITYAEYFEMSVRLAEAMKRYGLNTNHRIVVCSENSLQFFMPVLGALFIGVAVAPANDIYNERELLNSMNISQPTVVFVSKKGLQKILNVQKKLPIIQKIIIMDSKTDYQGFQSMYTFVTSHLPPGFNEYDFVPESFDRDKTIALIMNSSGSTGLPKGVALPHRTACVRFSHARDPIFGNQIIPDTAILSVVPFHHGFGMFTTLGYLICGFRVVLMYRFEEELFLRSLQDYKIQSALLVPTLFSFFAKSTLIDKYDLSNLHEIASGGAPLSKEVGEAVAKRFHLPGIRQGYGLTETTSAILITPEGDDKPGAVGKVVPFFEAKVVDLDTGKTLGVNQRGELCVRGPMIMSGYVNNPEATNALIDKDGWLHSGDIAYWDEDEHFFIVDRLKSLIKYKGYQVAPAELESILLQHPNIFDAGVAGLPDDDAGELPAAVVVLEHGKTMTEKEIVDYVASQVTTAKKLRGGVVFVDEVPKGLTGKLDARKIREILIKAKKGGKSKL
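Biochemical qHTS of compounds, final roughly 60 µM downward over six points, against 10 nM purified firefly luciferase using Km concentrations of substrates (10 uM D-luciferin, 10 uM ATP) in Tris acetate pH 7.5 buffer; luminescence output.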
ELG1 genotox – induces genotoxicity in HEK293T cells with luciferase-tagged ELG1; AID 504466; HEK293T ELG1-luciferase reporter, luminescence, 16 h; Potency, µM (titrated, usually from 46 µM), actives largely listed as activators; actives 1.3% (n = 330,000); also: nearly all actives have a fitted effect of over 60% in size
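Genotoxic stress is detected as increased luminescence from luciferase-tagged ELG1 in HEK293T cells, measured with ONE-Glo after a 16 hr treatment at 37 °C.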
Rab9 prom act – activates the Rab9 promoter; actives 2.8% (n = 320,000); Potency, µM (series often up to 9.22 µM), actives largely listed as activators; Huh7 Rab9 promoter-luciferase reporter, luminescence, 24 h; AID 485297; also: nearly all actives have a fitted effect of over 60% in size
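Cell-based reporter: Huh7 stable for Rab9 promoter-driven luciferase, plated in reduced-serum medium with 10% FBS at 1500 cells/well, compound-treated 24 h at 37 °C, luminescence read after 10 min reagent.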
ELG1 repair inh – blocks ELG1-dependent DNA repair in HEK293T cells; AID 504467; HEK293T ELG1-luciferase reporter, luminescence, 16 h; DNA damage induced by 5-fluorouridine; actives 2.3% (n = 330,000); Potency, µM (series often up to 46.1 µM), most hits filed as inhibitors; also: nearly all actives have a fitted effect of over 55% in size
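Overnight (16 hr) co-exposure of 2,000 cells/well to 5-fluorouridine and compound at 37 °C preceded detection. Luciferase was quantified via ONE-Glo luminescence; loss of signal denotes inhibition.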
Of the large screens only hits and unclear results are named; the others gave an inactive call; ! = not confirmed by another sample. Calls follow the shape of the dose curve; as a rule, active = well fitted curve in the direction sought with a large enough effect; inconclusive = small, poorly fitted or top-dose-only effect, or another doubt; inactive = no such curve, though single readings can be large; an effect the other way counts as inactive or inconclusive.

O=C(Nc1ccc(Cl)cc1)C1CCCN(c2ncnc3c2nc2n3CCCCC2)C1 (centres undefined)	ELG1 repair inh 23.1µM (no result: SMN2 splice enh)
COC(=O)c1[nH]c2cc(C)ccc2c1NC(=O)CN1CCOCC1	none (no result: SMN2 splice enh)
O=C(COc1ccc(F)cc1)Nc1ccc2c(c1)OCCO2	NPC1 prom act 2.8µM, FLuc counter 5.4µM, ELG1 genotox inconclusive, Rab9 prom act 4µM, ELG1 repair inh inconclusive (no result: SMN2 splice enh)
CC1CCc2c(C(=O)NCc3ccccn3)csc2C1 (centres undefined)	SMN2 splice enh inconclusive, NPC1 prom act inconclusive, FLuc counter 21µM, ELG1 genotox inconclusive, ELG1 repair inh inconclusive
CCOC(=O)c1ccc(NC(=O)C(CC)Sc2nc3ncccc3[nH]2)cc1 (centres undefined)	none (no result: SMN2 splice enh, NPC1 prom act, ELG1 genotox, Rab9 prom act, ELG1 repair inh)
Cc1cc(/C=N/NC(=O)C(O)(c2ccccc2)c2ccccc2)c(C)n1-c1ccccc1	SMN2 splice enh inconclusive, FLuc counter inconclusive
O=C(N[C@H]1C/C=C\C[C@H](CC(=O)N(CCO)Cc2ccccc2)C(=O)N[C@@H](c2ccccc2)COC1=O)OCC1c2ccccc2-c2ccccc21	none (no result: SMN2 splice enh, NPC1 prom act, FLuc counter, Rab9 prom act)
O=C(CSCc1ccccc1Br)N/N=C/c1ccc(OCC(=O)N2CCCCC2)cc1	FLuc counter inconclusive, ELG1 repair inh 26µM (no result: SMN2 splice enh)
CCC(CC)C(=O)Nc1nnc(S(=O)(=O)N2c3ccccc3CC2C)s1 (centres undefined)	FLuc counter 16.9µM! (no result: SMN2 splice enh)
COc1ccc(C(=O)Nc2nnc(SCc3cc(=O)n4cc(Cl)ccc4n3)s2)cc1	none (no result: SMN2 splice enh, NPC1 prom act, ELG1 genotox, Rab9 prom act, ELG1 repair inh)
Cn1c(-c2ccccc2)c(C#Cc2ccc(N)cc2)c2ccccc21	none (no result: SMN2 splice enh, NPC1 prom act, FLuc counter, Rab9 prom act)
CCn1c(C)nc2cc(C(=O)NNC(=S)Nc3ccc(C)cc3)ccc21	FLuc counter inconclusive (no result: SMN2 splice enh)
COc1ccc(C(=O)Nc2ccc(-c3n[nH]c(=S)o3)cc2)cc1	FLuc counter 3µM, ELG1 genotox inconclusive, Rab9 prom act inconclusive (no result: SMN2 splice enh)
Cc1cc(/C=N/NC(=O)c2cccs2)c(C)n1-c1ccccc1	SMN2 splice enh inconclusive, NPC1 prom act 0.63µM, FLuc counter 0.085µM, ELG1 genotox inconclusive, Rab9 prom act 0.79µM, ELG1 repair inh inconclusive
COCCNC(=O)CSc1nnc2[nH]c(=O)cc(C)n12	none (no result: SMN2 splice enh, NPC1 prom act, ELG1 genotox, Rab9 prom act, ELG1 repair inh)
CCn1c(C)nc2cc(C(=O)NNC(=S)Nc3ccccc3OC)ccc21	FLuc counter 19µM, Rab9 prom act inconclusive, ELG1 repair inh inconclusive (no result: SMN2 splice enh)
COC(=O)c1c(NC(=O)c2ccccc2C(=O)O)sc2c1CCCC2	FLuc counter 12µM (no result: NPC1 prom act, ELG1 genotox, Rab9 prom act, ELG1 repair inh)
COC(=O)[C@@]1(Cc2ccccc2)[C@H]2c3cc(C(=O)N4CCCC4)n(Cc4ccc(O)c(OC)c4)c3C[C@H]2CN1C(=O)c1ccccc1	none (no result: NPC1 prom act, FLuc counter, ELG1 genotox, Rab9 prom act, ELG1 repair inh)
Cc1ccc(S(=O)(=O)N2CCOCC2)cc1C(=O)OCC(=O)N1CCCCC1	none (no result: SMN2 splice enh, NPC1 prom act, FLuc counter, Rab9 prom act)
CS(=O)(=O)c1ccc(/C=N\NC(N)=S)cc1	none (no result: NPC1 prom act, FLuc counter, ELG1 genotox, Rab9 prom act, ELG1 repair inh)
CC(C)(C)c1ccc(-c2nc(C#N)c(NCc3ccncc3)o2)cc1	FLuc counter 6µM, ELG1 genotox inconclusive, Rab9 prom act inconclusive, ELG1 repair inh inconclusive (no result: SMN2 splice enh)
Oc1c(Cl)cc(CN(Cc2cc(Cl)c(O)c(Cl)c2)C2CCCCC2)cc1Cl	none (no result: NPC1 prom act, FLuc counter, ELG1 genotox, Rab9 prom act, ELG1 repair inh)
Cc1ccccc1CNC(=O)c1ccc(CS(=O)Cc2ccc(Cl)cc2)o1 (centres undefined)	none (no result: SMN2 splice enh, NPC1 prom act, ELG1 genotox, Rab9 prom act, ELG1 repair inh)
COc1ccc(-c2cc(C(=O)N3CCCc4ccccc43)no2)cc1	NPC1 prom act inconclusive, FLuc counter 6µM, Rab9 prom act inconclusive, ELG1 repair inh inconclusive
Cc1cc2ccccn2c1C(=O)c1ccc(S(=O)(=O)N(C)C)cc1	ELG1 repair inh 16.4µM (no result: SMN2 splice enh)
Cn1nc(C(=O)NCc2ccccc2)c2ccccc2c1=O	ELG1 genotox inconclusive, ELG1 repair inh inconclusive
C/C(=N/NC(=O)c1cccs1)c1ccc(NC(=O)COc2ccc(Cl)cc2Cl)cc1	ELG1 repair inh inconclusive
CCCCCCN(CCCCCC)C(=O)Cc1c(-c2ccc(Cl)cc2)[nH]c2ccc(Cl)cc12	none (no result: NPC1 prom act, FLuc counter, ELG1 genotox, Rab9 prom act, ELG1 repair inh)
CCCn1c(=O)c2ccccc2n2c(SCc3nc4ccccc4s3)nnc12	SMN2 splice enh inconclusive, FLuc counter 11µM, ELG1 genotox inconclusive, Rab9 prom act inconclusive, ELG1 repair inh inconclusive
CC(C)(C)NC(=O)/C=C/c1ccc(C(F)(F)F)cc1	FLuc counter 27µM, ELG1 repair inh inconclusive
COc1c(C)cccc1C(=O)Nc1ccc(CN2CCOCC2)cc1	SMN2 splice enh 16µM, NPC1 prom act 3.2µM, FLuc counter 17µM, ELG1 genotox inconclusive, Rab9 prom act 2.5µM, ELG1 repair inh inconclusive
COc1ccc(NC(=O)Nc2nc3c(s2)CCCC3)cc1	SMN2 splice enh 12.6µM, NPC1 prom act 3.98µM, FLuc counter 4.78µM, Rab9 prom act 1.78µM, ELG1 repair inh inconclusive
Cc1ccc(NC(=O)C2C3CC4OC(=O)C2C4C3)cc1Cl (centres undefined)	SMN2 splice enh inconclusive
